Compound activity deposited in PubChem BioAssay by National Center for Advancing Translational Sciences (NCATS).
D1 PAM = enhances dopamine response at the human D1 receptor; HEK293 TREx D1 cells, calcium flux, dopamine EC20 potentiation; potentiation, % at 10 µM; hit rate 0.036% among 360,000; AID 504651; in the data active = potentiation above about 30%; also: 0% is about no effect
Target sequence (P21728 whole entry, looked up): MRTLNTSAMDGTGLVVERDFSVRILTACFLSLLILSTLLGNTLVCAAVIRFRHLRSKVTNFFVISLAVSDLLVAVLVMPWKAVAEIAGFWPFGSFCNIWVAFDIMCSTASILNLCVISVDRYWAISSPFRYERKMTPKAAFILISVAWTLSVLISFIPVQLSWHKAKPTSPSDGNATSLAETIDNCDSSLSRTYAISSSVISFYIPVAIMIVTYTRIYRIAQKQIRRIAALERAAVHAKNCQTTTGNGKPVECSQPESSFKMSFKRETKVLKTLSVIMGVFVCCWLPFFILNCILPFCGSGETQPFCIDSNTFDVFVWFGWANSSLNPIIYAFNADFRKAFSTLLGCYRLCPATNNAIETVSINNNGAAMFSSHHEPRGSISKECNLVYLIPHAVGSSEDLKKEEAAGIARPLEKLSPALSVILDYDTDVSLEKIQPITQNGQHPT
D1 antag = antagonists of human D1 dopamine receptor. AID 504652. hit rate 3.2% among 360,000. HEK293 TREx D1 cells, calcium flux, dopamine EC80; active compounds read low. P21728. activity change, negative = inhibition, % at 10 µM; in the data active = activity change below about -30%; also: % is scaled to controls: 0 for no effect and ±100 for the full control effect
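Tetracycline-induced HEK293 Trex D1 cells, force-coupled to calcium, dye-loaded; compounds added and read 180 s, then EC80 dopamine added and calcium flux tracked kinetically another 180 s.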
D1 ag = agonists of human D1 dopamine receptor | P21728 | HEK293 T-REx D1 cells, calcium flux, agonist mode | activation, % at 2 µM | hit rate 1% among 360,000 | AID 504660; also: 0% is about no effect
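Agonism was scored from calcium flux recorded over 180 s (1 read/s) after pintool compound addition, following a 10-cycle baseline. Cells were inducible force-coupled HEK293 TREx D1, plated overnight at 30 C and loaded with no-wash calcium dye.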
TRHR PAM = TRH receptor (human) allosteric enhancement. P34981. TRHR cells, fluo-8 calcium fluorescence, EC20 TRH enhancement. enhancement, % at 2 µM. hit rate 0.66% among 360,000; in the data active = enhancement above about 30%; also: 0% is about no effect
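Enhancer read-out: after compound pinning and an initial kinetic agonist-mode read, an EC20 of TRH (10 nM final) was injected and fluo-8 calcium signal (Ex 480/Em 530) followed at 1 s/cycle for 100 cycles in TRHR-expressing cells.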
TRHR ag = TRH receptor (human) agonism; P34981; TRHR cells, calcium flux fluo-8, FDSS agonist mode; activation, % at 2 µM; hit rate 0.18% among 360,000; also: 0% is about no effect
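TRHR-expressing cells loaded with fluo-8 calcium dye; 23 nL library compound pin-transferred, kinetic FDSS fluorescence (Ex 480/Em 530) recorded about 180 s for agonist-induced calcium release, before a 10 nM TRH EC20 addition for potentiator mode.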
Starred values were filed as active, the others as inactive; nt = no result given; ! = not active in a repeat. Only some compounds are listed: those with a hit (about 4.7% of all), similar ones and a draw of the others. Rule as the data show it, unless noted: active = activation above about 30%; inactive = the rest.

SMILES	D1 PAM	D1 antag	D1 ag	TRHR PAM	TRHR ag
O=C(N/N=C/c1cn(CCOc2ccccc2)c2ccccc12)c1ccncc1	-5	-34*	3	0	0
CCOc1ccc(N(CC(=O)Nc2cccc(F)c2)S(=O)(=O)c2c(C)noc2C)cc1	-4	-34*	5	7	1
COc1ccccc1OCc1ccc(C(=O)NN)o1	-4	-16	3	1	0
O=C(NNC(=S)NC(=O)c1sc2ccccc2c1Cl)c1ccc(Cl)cc1	-5	-38*	141*	-3	1
CCOc1ccc(NC(=O)NC(C)c2c(-n3cccc3)sc3c2CCN(CC)C3)cc1 (centres undefined)	2	-7	43*	31*	10
COc1cc(/C=N/NC(=O)c2sc3ccccc3c2Cl)ccc1OC(=O)c1ccc([N+](=O)[O-])cc1	-5	-38*	1	-2	1
COc1cccc(CNC(=O)Cc2c(C)c3ccc(OC)c(C)c3oc2=O)c1	-2	-13	16	0	-1
COc1ccccc1N1C(=O)c2ccc(C(=O)Nc3ccc(C(=O)O)cc3)cc2C1=O	-4	3	3	0	1
COC(=O)c1cc(OC)c(OC)cc1NC(=S)NC(=O)c1ccco1	-4	-38*	0	-4	1
Cc1ccc2c(c1)N(S(=O)(=O)c1ccc(F)cc1)C(C(C)(C)C)CO2 (centres undefined)	8	-40*	6	-1	0
CCOC(=O)c1ccc(COC(=O)CNC(=O)CNC(=O)Cc2ccccc2)cc1	-1	6	3	2	-1
CCc1ccccc1N1CC(c2nc3ccccc3n2CCCCOc2ccccc2OC)CC1=O (centres undefined)	0	-7	60*	-18	4
O=c1c2cccnc2[nH]c(=S)n1Cc1ccccc1	4	-8	2	32*	0
COc1ccc(-n2c(SCC(=O)NCc3ccco3)nc3sc4c(c3c2=O)CCN(C)C4)cc1	3	-16	2	-5	0
COc1ccc(C(=O)/C(C#N)=N/Nc2ccc([N+](=O)[O-])cc2)cc1	-4	-39*	26	-6	5
Cc1c(/C=N/NC(=O)c2cccs2)c2ccccc2n1Cc1ccccc1Cl	-10	-99*	2	-6	0
Cc1ccc(CNC(=O)CSc2n[nH]c(-c3ccc(F)cc3)n2)cc1	3	0	0	7	-1
CN(C)C(CNc1ccc(C(F)(F)F)cn1)c1ccccc1 (centres undefined)	-7	3	8	10	2
NC(=O)c1ccccc1NC(=O)Nc1cccc(Cl)c1	-13	-42*	1	13	1
Nc1nonc1-c1nc2ccccc2n1Cc1ccc(Br)cc1	-2	-3	3	0	2
Cc1cc2ccccc2n1CCNC(=O)c1ccccc1	-12	-2	43*	4	-1
Oc1ccc(CCNc2c3ccccc3nc3ccccc23)cc1O	6	-51*	12	-12	0
COc1ccc(NC(=O)C2CCCN(S(=O)(=O)c3ccc4[nH]c(=O)ccc4c3)C2)cc1OC (centres undefined)	0	-7	2	39*!	0
O=C(O)CCC(=O)N1CCN(Cc2ccc3c(c2)OCO3)CC1	2	9	0	31*	1
COc1cc(OC)cc(C(=O)NCC(=O)OCC(=O)C(C)(C)C)c1	-2	-1	0	16	1
SMILES	D1 PAM	D1 antag	D1 ag	TRHR PAM	TRHR ag
Cc1cccc(Cn2c(SCc3ccc(C(=O)NCc4cccs4)cc3)nc3cccnc32)c1	-2	12	5	2	1
O=C(O)CN1C(=O)/C(=C\c2ccccc2OCc2ccc(Cl)cc2Cl)SC1=S	-12	8	35*	6	-3
COc1ccccc1N1CCN(/N=C/c2ccccc2C(=O)O)CC1	-5	-50*	0	0	0
Cc1ccccc1OCC(=O)N1N=C(C(F)(F)F)CC1(O)C(C)(C)C (centres undefined)	5	15	59*	1	0
COc1ccccc1OCCC(=O)OCC(=O)NCc1ccc(Cl)cc1	-1	-3	1	4	-1
COc1ccc(-c2cc(-c3ccc(Cl)cc3)n[nH]2)c(O)c1	-6	-34*	1	-5	1
CCC(COC)NC(=O)CCc1nnc(Cc2c[nH]c3ccccc23)o1 (centres undefined)	1	2	1	1	1
C=CCCCCCCCC(=O)OC	-5	-11	4	0	-1
CC(C)N1CCc2c(sc(NC(=O)c3ccc(S(=O)(=O)N4CCOCC4)cc3)c2C(N)=O)C1	-4	-4	2	2	10
O=C1C(Cl)=C(N2CCCC2)C(=O)N1c1ccc(F)cc1	-5	-33*	9	0	0
Cc1ccc(N2CC(C(=O)NCc3nnnn3-c3ccc(C)c(C)c3)CC2=O)cc1C (centres undefined)	4	-3	0	-2	0
CNC(=O)C(=O)NCC1OCCCN1S(=O)(=O)c1ccc(F)cc1C (centres undefined)	-11	-54*	1	10	0
COc1ccc(/C=N/NC(=O)NC23CC4CC(CC(C4)C2)C3)c(OC)c1	2	7	-1	7	0
O=C(CNC(=O)c1ccccc1)OC(CCc1ccccc1)C(=O)Nc1cc(C(F)(F)F)ccc1Cl (centres undefined)	-6	-37*	8	-17	2
C1=C(c2ccc(-c3ccccc3)cc2)Nc2ncnn2C1c1ccco1 (centres undefined)	2	8	61*	13	30*
COc1ccc(N(Cc2ccccc2)S(=O)(=O)c2cccc(C(=O)NCC3CCCO3)c2)cc1 (centres undefined)	-5	-37*	14	-6	-1
Cc1ccc(CNC(=O)CCc2c(C)nn(-c3ccc(N4CCCCC4)nn3)c2C)cc1	-5	-16	3	-4	-1
CC(C)(C)OC(=O)NCc1nnc(-c2nc3ccccc3[nH]2)o1	7	3	4	-5	0
Cc1cc2[nH]c(=S)[nH]c2cc1C	2	-16	2	-3	0
COc1cc(NC(=O)COc2ccc(Cl)cc2)ccc1NC(=O)C(C)C	-5	0	5	0	-1
CCOCCCNC(=O)c1cnc2sc(N3CCCCCC3)nn2c1=O	-1	-31*	0	5	0
c1ccc(CNCc2nnc(-c3cc4ccccc4[nH]3)o2)cc1	0	12	5	0	1
CCOC(=O)N1CCC(NC(=O)CS(=O)Cc2nc(-c3ccc(C)cc3)oc2C)CC1 (centres undefined)	-2	-35*	-1	-10	2
CN(C(=O)COC(=O)C1CCN(S(=O)(=O)c2c(Cl)cccc2Cl)CC1)c1ccccc1	-2	-32*	18	-3	1
CCc1ccc(NC(=O)CSc2n[nH]c(C)c2[N+](=O)[O-])cc1	-8	-48*	15	2	1
